From PubChem BioAssay (NCATS)
Inconclusive results are not listed. Unless noted, calls come from the whole dose curve; as a rule, active = well fitted activation curve with a large enough effect in the main read-out, with a control signal flat (not every such curve was filed as active); inconclusive = small, poorly fitted or top-dose-only effect, or effect the other way, or a change in a side signal; inactive = flat fitted curve, though single readings scatter.

Target: Mitogen-activated protein kinase 10 (Mus musculus) (UniProt Q61831)
Assay: JNK3 AlphaScreen Assay (AID 530; active = well fitted curve in either direction with a large enough effect, not every such curve was filed as active;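 note: kinase came from lysate of stimulated human HepG2 cells; signal reports phosphorylation of biotinylated GST-cJun 1-79 at Ser73 with 10 µM ATP; % is set by controls: 0 for no effect and ±100 for the full control effect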)
Details: JNK3 lysate, c-Jun phosphorylation; series mostly up to 57.1 µM; activity change, negative = inhibition: at the top concentration
In short: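 qHTS titrations with 15 min compound pre-incubation before adding ATP (10 uM final). Read-out: AlphaScreen of Ser73-phosphorylated biotin-GST-cJun using HepG2 lysate JNK3 activated by IL-1β and TNFα.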

Activity change, negative = inhibition, inactive:
COC(=O)[C@H]1C[C@@H]1[C@H](NC(=O)Oc1ccc(F)cc1)c1ccccc1 3.52%
COC(=O)C1CC1C(NC(=O)[C@H]1CCCCN1)c1ccccc1 (stereo not given in full) -2.34%
O=C(NCc1cc(F)cc2c1OCCO2)[C@H]1C[C@@H]1[C@H](NP(=O)(c1ccccc1)c1ccccc1)c1ccccc1 -12.4%
CCCCCC1=C2CNC(CCC)(C(=O)OC)C=C2C(C)C1=O (stereo not given) -3.27%
C[C@@H](C(=O)Nc1ccc2ccccc2c1)[C@@H]1C[C@@]1(C)[C@@H](NS(=O)(=O)c1ccc2ccccc2c1)c1ccccc1 -2.45%
C[C@@]1(C(NC(=O)c2cccs2)c2ccc(-c3ccccc3)cc2)C[C@H]1C1CCCCC1 (stereo not given in full) 1.46%
C[C@@H](C(=O)Nc1ccc2ccccc2c1)[C@@H]1C[C@@]1(C)[C@@H](NC(=O)OCc1ccccc1)c1ccccc1 5.76%
O=C(NCCc1c[nH]c2ccccc12)[C@@H]1C[C@H]1[C@@H](NP(=O)(c1ccccc1)c1ccccc1)c1ccccc1 -13.9%
COC(=O)[C@@H]1C[C@H]1[C@@H](NC(=O)c1cnccn1)c1ccccc1 -3.64%
C#CCCCC(=S)Nc1ccccc1 3.2%
CCCC/C=C/C(NC(=O)C(C)(C)C)c1ccccc1 (stereo not given) 3.6%
O=C(N[C@@H](c1ccccc1)[C@@H]1C[C@H]1C(=O)NCc1ccccn1)OCc1ccccc1 0.545%
COC(=O)C1(C)C=C2C(=C(c3ccccc3)C(=O)C2C)CN1 (stereo not given) -2.74%
C[C@H](CO)NC(=O)[C@H]1C[C@@H]1[C@H](NP(=O)(c1ccccc1)c1ccccc1)c1ccccc1 -1.58%
CCCC1(C(=O)OC)C=C2C(=C(C(C)C)C(=O)C2C)CN1 (stereo not given) 5.41%
COC(=O)C1(Cc2ccccc2)C=C2C(=C(C)C(=O)C2C)CN1 (stereo not given) -9.49%
COC(=O)C1(CC(C)C)C=C2C(=C(C(C)C)C(=O)C2C)CN1 (stereo not given) 0.538%
COC(=O)[C@@]1(Cc2ccccc2)[C@H]2c3cc(C(=O)N4CCCC4)n(Cc4ccc(C)o4)c3C[C@H]2CN1C(=O)c1ccccc1 -28.3%
CCCc1cc2c(n1CCc1ccc(Cl)cc1)C(C)C1CN(C(=O)c3ccccc3)C(C)(C(=O)OC)C21 (stereo not given) -16.4%
CC(C)=C1C(=O)C(c2ccccc2)=C2CN3C(=O)N(CCc4ccccc4)C(=O)[C@]3(Cc3ccccc3)[C@H]21 -2.84%
C[C@H]1C2=C3C(CC[C@H]4C(OCc5ccc(F)cc5C(F)(F)F)OC[C@](C)([C@@H]34)N(C(=O)OC(C)(C)C)C2)C(CO)C1CO (stereo not given in full) -5.79%
O=C(NCCc1c[nH]c2ccccc12)[C@H]1C[C@@H]1[C@H](NP(=O)(c1ccccc1)c1ccccc1)c1ccccc1 -22.3%
COC(=O)C1CC1C(NC(=O)[C@@H]1CCCN1)c1ccccc1 (stereo not given in full) -6.35%
CCC/C=C(\CCC)C(NC(=O)c1ccc(C(F)(F)F)cc1)c1ccc(C(F)(F)F)cc1 (stereo not given) 5.84%
COC(=O)[C@H]1C[C@@H]1[C@H](NC(=O)c1cc(C)on1)c1ccccc1 -1.92%
COC(=O)[C@H]1C[C@@H]1[C@H](NC(=O)c1cnccn1)c1ccccc1 -3.56%

Target: 3',5'-cyclic-AMP phosphodiesterase 4B (Homo sapiens) (UniProt Q07343)
Sequence (Q07343 whole entry, looked up): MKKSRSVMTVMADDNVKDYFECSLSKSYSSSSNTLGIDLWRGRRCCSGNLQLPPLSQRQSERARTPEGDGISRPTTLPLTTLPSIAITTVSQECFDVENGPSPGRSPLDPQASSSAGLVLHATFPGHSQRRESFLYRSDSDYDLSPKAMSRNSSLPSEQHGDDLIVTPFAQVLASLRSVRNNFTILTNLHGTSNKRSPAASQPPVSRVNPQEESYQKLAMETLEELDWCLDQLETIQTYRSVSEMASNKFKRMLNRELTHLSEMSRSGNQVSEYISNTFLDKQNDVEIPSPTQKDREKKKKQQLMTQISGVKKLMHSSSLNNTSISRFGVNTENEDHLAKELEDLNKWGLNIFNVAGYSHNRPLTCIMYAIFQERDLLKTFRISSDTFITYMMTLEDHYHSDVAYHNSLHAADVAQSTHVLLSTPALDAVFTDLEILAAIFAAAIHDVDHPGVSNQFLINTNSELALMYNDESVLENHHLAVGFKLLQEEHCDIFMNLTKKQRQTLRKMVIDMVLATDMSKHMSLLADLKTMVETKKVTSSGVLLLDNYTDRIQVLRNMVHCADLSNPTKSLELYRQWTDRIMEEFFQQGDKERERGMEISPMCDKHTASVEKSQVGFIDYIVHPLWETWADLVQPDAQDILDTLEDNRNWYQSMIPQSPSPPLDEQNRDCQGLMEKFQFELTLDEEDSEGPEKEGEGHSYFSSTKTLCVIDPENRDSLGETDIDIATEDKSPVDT
Assay: qHTS Assay for Inhibitors of PDE-IV (AID 607); note: % of control where 0% means no effect
Details: HEK293 ACTOne CNG channel cells, membrane potential fluorescence; series mostly up to 22.9 µM; activation (PDE inhibition): at the top concentration
In short: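 ACTOne HEK293 cells carry a modified cAMP-gated CNG channel and express endogenous PDE4; plated 1000 cells/well, compounds up to 22.9 uM final. Membrane-potential dye fluorescence (ex 535/em 590) was read; parental cells received 10 uM forskolin + 100 uM RO 20-1724.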

Activation (PDE inhibition), inactive:
CCCC[C@@H]1C[C@H]1C(NC(=O)c1cccnc1)c1ccc(Cl)cc1 (stereo not given in full) 25.6%
COC(=O)[C@@H]1C[C@H]1[C@@H](NC(=O)c1cc(C)nn1C)c1ccccc1 4.89%
COC(=O)[C@@H]1C[C@H]1[C@@H](NC(=O)c1cc(C)on1)c1ccccc1 14.4%
C[C@@H](C(=O)Nc1ccc2ccccc2c1)[C@@H]1C[C@@]1(C)[C@@H](NC(=O)c1ccncc1Cl)c1ccccc1 11.9%
CCCC/C=C/C(NC(=O)c1ccco1)c1ccccc1 (stereo not given) 28.4%
COC(=O)[C@@]1(Cc2ccc(OC)cc2)[C@H]2c3cc(C(=O)N4CCCC4)n(Cc4ccc(Cl)c(C(F)(F)F)c4)c3C[C@H]2CN1C(=O)c1ccccc1 19%
C[C@@]1(C(NC(=O)Cc2ccccc2)c2ccc(-c3ccccc3)cc2)C[C@H]1C1CCCCC1 (stereo not given in full) 14.4%
O=C(NCc1nc2ccccc2[nH]1)[C@H]1C[C@@H]1[C@H](NP(=O)(c1ccccc1)c1ccccc1)c1ccccc1 21.6%
CC1=C(C(=O)OCc2ccccc2)C(c2ccc([N+](=O)[O-])cc2)NC(=O)N1CCCCCC(=O)O (stereo not given) -9.56%
COCC1C2CC[C@H]3C(OCc4ccc(F)cc4C(F)(F)F)OC[C@]4(C)[C@H]3C2=C(CN4C(=O)OC(C)(C)C)[C@H](C)C1COC (stereo not given in full) 4.11%
CCCCCC1=C2CNC(C)(C(=O)OC)C=C2C(C)C1=O (stereo not given) -6.94%
C[C@@H](C(=O)NCCF)[C@H]1C[C@]1(C)[C@H](NC(=O)OCc1ccccc1)c1ccccc1 1.55%
COC(=O)[C@@H]1C[C@H]1[C@@H](NC(=O)c1cccnc1)c1ccccc1 2.81%
COC(=O)[C@H]1C[C@@H]1[C@H](NC(=O)Oc1ccc(F)cc1)c1ccccc1 2.34%
COC(=O)C1CC1C(NC(=O)[C@H]1CCCCN1)c1ccccc1 (stereo not given in full) 6.97%
O=C(NCc1cc(F)cc2c1OCCO2)[C@H]1C[C@@H]1[C@H](NP(=O)(c1ccccc1)c1ccccc1)c1ccccc1 17.5%
CCCCCC1=C2CNC(CCC)(C(=O)OC)C=C2C(C)C1=O (stereo not given) 18.9%
C[C@@H](C(=O)Nc1ccc2ccccc2c1)[C@@H]1C[C@@]1(C)[C@@H](NS(=O)(=O)c1ccc2ccccc2c1)c1ccccc1 2%
C[C@@]1(C(NC(=O)c2cccs2)c2ccc(-c3ccccc3)cc2)C[C@H]1C1CCCCC1 (stereo not given in full) 10.8%
C[C@@H](C(=O)Nc1ccc2ccccc2c1)[C@@H]1C[C@@]1(C)[C@@H](NC(=O)OCc1ccccc1)c1ccccc1 -20.8%
O=C(NCCc1c[nH]c2ccccc12)[C@@H]1C[C@H]1[C@@H](NP(=O)(c1ccccc1)c1ccccc1)c1ccccc1 1.39%
COC(=O)[C@@H]1C[C@H]1[C@@H](NC(=O)c1cnccn1)c1ccccc1 15.8%
C#CCCCC(=S)Nc1ccccc1 -8.62%
CCCC/C=C/C(NC(=O)C(C)(C)C)c1ccccc1 (stereo not given) 2.43%
O=C(N[C@@H](c1ccccc1)[C@@H]1C[C@H]1C(=O)NCc1ccccn1)OCc1ccccc1 9.51%
COC(=O)C1(C)C=C2C(=C(c3ccccc3)C(=O)C2C)CN1 (stereo not given) 6.08%
C[C@H](CO)NC(=O)[C@H]1C[C@@H]1[C@H](NP(=O)(c1ccccc1)c1ccccc1)c1ccccc1 12.9%
CCCC1(C(=O)OC)C=C2C(=C(C(C)C)C(=O)C2C)CN1 (stereo not given) 2.43%
COC(=O)C1(Cc2ccccc2)C=C2C(=C(C)C(=O)C2C)CN1 (stereo not given) -1.57%
COC(=O)C1(CC(C)C)C=C2C(=C(C(C)C)C(=O)C2C)CN1 (stereo not given) 6.8%
COC(=O)[C@@]1(Cc2ccccc2)[C@H]2c3cc(C(=O)N4CCCC4)n(Cc4ccc(C)o4)c3C[C@H]2CN1C(=O)c1ccccc1 7.43%
CCCc1cc2c(n1CCc1ccc(Cl)cc1)C(C)C1CN(C(=O)c3ccccc3)C(C)(C(=O)OC)C21 (stereo not given) 7.68%
CC(C)=C1C(=O)C(c2ccccc2)=C2CN3C(=O)N(CCc4ccccc4)C(=O)[C@]3(Cc3ccccc3)[C@H]21 28.7%
C[C@H]1C2=C3C(CC[C@H]4C(OCc5ccc(F)cc5C(F)(F)F)OC[C@](C)([C@@H]34)N(C(=O)OC(C)(C)C)C2)C(CO)C1CO (stereo not given in full) -4.06%
O=C(NCCc1c[nH]c2ccccc12)[C@H]1C[C@@H]1[C@H](NP(=O)(c1ccccc1)c1ccccc1)c1ccccc1 0.384%
COC(=O)C1CC1C(NC(=O)[C@@H]1CCCN1)c1ccccc1 (stereo not given in full) 5.3%
CCC/C=C(\CCC)C(NC(=O)c1ccc(C(F)(F)F)cc1)c1ccc(C(F)(F)F)cc1 (stereo not given) 29.1%
COC(=O)[C@H]1C[C@@H]1[C@H](NC(=O)c1cc(C)on1)c1ccccc1 18.9%
COC(=O)[C@H]1C[C@@H]1[C@H](NC(=O)c1cnccn1)c1ccccc1 7.83%
